In PubChem BioAssay AID2451 (National Center for Advancing Translational Sciences (NCATS), 2010):
About 2,100 (0.72%) of roughly 290,000 compounds were called active. Roughly 4% stayed inconclusive and do not appear here. Calls come from the whole dose curve; as a rule, active = well fitted inhibition curve with a large enough effect; inconclusive = small, poorly fitted or top-dose-only effect, or effect the other way; inactive = flat fitted curve, though single readings scatter. The entries come from a sample that favours actives as a whole. A call without a number means that no potency is given here.

biological target: Fructose-bisphosphate aldolase (Giardia intestinalis (strain ATCC 50803 / WB clone C6)) (UniProt A8B2U2); assay: qHTS Assay for Inhibitors of Fructose-1,6-bisphosphate Aldolase from Giardia Lamblia; settings: purified Giardia FBPA; series mostly up to 59.6 µM; note: nearly all actives have a fitted effect of over 55% in size
In short: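 Giardia FBPA (40 nM reagent) was preincubated 10 min at RT with compound (up to 57.5 uM final), then substrate plus GAPDH/TPI/NAD/arsenate coupling system with diaphorase/resazurin was added; resorufin fluorescence (525/598 nm) was read after 20 min.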
Potency is the fitted concentration of half-maximal effect.

Chain of Fructose-bisphosphate aldolase (Giardia intestinalis (strain ATCC 50803 / WB clone C6)) (A8B2U2 whole entry, looked up): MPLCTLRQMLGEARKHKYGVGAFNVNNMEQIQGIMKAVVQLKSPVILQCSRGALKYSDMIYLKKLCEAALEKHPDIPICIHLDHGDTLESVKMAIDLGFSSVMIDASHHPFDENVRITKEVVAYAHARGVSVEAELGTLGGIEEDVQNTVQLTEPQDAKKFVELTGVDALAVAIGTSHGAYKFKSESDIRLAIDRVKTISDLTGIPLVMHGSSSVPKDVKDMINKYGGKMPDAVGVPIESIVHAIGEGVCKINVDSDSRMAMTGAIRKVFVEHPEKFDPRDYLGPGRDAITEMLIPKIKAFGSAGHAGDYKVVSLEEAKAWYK

SMILES | Potency
Nc1ccc2nc3c(=O)[nH]c(=S)[nH]c3nc2c1 | 3.54 µM (active)
C=CCNC(=S)NNC(=O)c1cc(Cl)ccc1OC | inactive
Cc1cc(C)n(-c2ccc(Cl)c(C(=O)O)n2)n1 | 15.8 µM (active)
CCc1ccc(NC(=O)C(=O)NNC(=O)c2cccs2)cc1 | inactive
Cc1cc(S(=O)(=O)c2cc3ccc(O)c(C)c3oc2=O)ccc1F | inactive
Cc1nc2ccc(NC(=O)N3CCC(c4ccccc4)C3)cc2nc1C (stereo not drawn) | inactive
CSc1ccccc1NC(=O)c1cc(Cl)sc1Cl | inactive
COc1ccc(N=Nc2c(-c3ccc(OC)cc3)[nH]oc2=O)cc1 | 12.6 µM (active)
CC(C)c1ccc(/C=C2\NC(=O)NC2=O)cc1 | inactive
O=C(CSc1cccc[n+]1[O-])c1ccc(Cl)cc1 | inactive
COc1ccc(CN2CCN(Cc3ccc(OC)c(OC)c3OC)CC2)cc1 | 14.1 µM (active)
O=C(c1ccccc1)N1N=C(c2ccccc2O)CC1c1ccc(Br)cc1 (stereo not drawn) | inactive
Cc1cc(C)n(-c2ccc3nncn3n2)n1 | inactive
O=C(c1cc(C(=O)N2CCN(c3ccc(F)cc3)CC2)cc([N+](=O)[O-])c1)N1CCN(c2ccc(F)cc2)CC1 | inactive
O=C(CN1C(=O)COc2ccccc21)Nc1ccc(F)cc1 | 5.61 µM (active)
CCN(CC)c1ccc(/C=N/Nc2nc(C)cc(C)n2)c(O)c1 | inactive
O=C1CSC(=S)N1c1ccc(O)cc1 | inactive
COc1ccc(C(=O)NC(=S)N2CCCCC2c2cccnc2)cc1OC (stereo not drawn) | 3.55 µM (active)
NS(=O)(=O)c1ccc(N=Nc2c(O)[nH]c3ccc(Br)cc23)cc1 | inactive
COc1ccccc1C(=O)CSc1cccc[n+]1[O-] | inactive
COCCN(C(=S)Nc1ccccc1OC)C1CCN(C(C)C)CC1 | 15.8 µM (active)
O=C(COc1cccc(Cl)c1)NCc1ccccc1 | inactive
Cc1nn(C)cc1N1C(=O)c2cccc3c(N)ccc(c23)C1=O | inactive
CCOC(=O)c1c(-c2ccccc2)oc2cc(Br)c(O)c(C=O)c12 | inactive
CC1CCCCN1S(=O)(=O)c1ccc(C(=O)Nc2nnc(-c3cccs3)o2)cc1 (stereo not drawn) | inactive

SMILES | Potency
Cc1cc(NC(=O)CCN2CCN(Cc3ccccc3)CC2)ccc1Br | inactive
COc1ccccc1N(CC(=O)N/N=C(\C)c1ccccc1O)S(=O)(=O)c1ccc(C)cc1 | inactive
CC(C)c1ccc(S(=O)(=O)N2CCC3(CC2)OCCO3)cc1 | inactive
N=c1ccccn1Cc1ccccc1 | inactive
Cc1ccc(C(=O)N2CC(=O)Nc3ccc(F)cc3C2c2ccc(F)cc2)cc1 (stereo not drawn) | inactive
Brc1ccccc1C1N=C(c2ccccc2)NO1 (stereo not drawn) | inactive
Cc1cccc(C)c1OCCN1CCOCC1 | 15.8 µM (active)
Cc1ccccc1-n1nc(C)c2cc(C(=O)NC3CC3)sc21 | inactive
CC(=O)c1ccc(OCCN2CCOCC2)cc1 | inactive
CCS(=O)(=O)c1cc([N+](=O)[O-])c(Sc2ccccc2N)s1 | 15.8 µM (active)
N#Cc1ccc(C2N=C(c3ccccc3)NO2)cc1 (stereo not drawn) | inactive
O=C(N/C(=C/c1ccc(Cl)cc1)C(=O)N1CCCCC1)c1ccco1 | inactive
CC(C)CCn1c(=O)c2c(nc3n2CCCN3Cc2ccccc2)n(C)c1=O | inactive
COCn1c(C(O)c2ccccc2)cc2ccccc21 (stereo not drawn) | inactive
CC(C)(C)c1ccc(C(=O)N2CCN(CCNC(=O)C(=O)Nc3ccc(F)cc3)CC2)cc1 | inactive
COc1cccc(N(CC(=O)NCc2ccccc2)C(=O)CCC(=O)Nc2nccs2)c1 | inactive
CCc1cccc(NC(=S)N(CCN(C)C)C2CCN(C(C)C)CC2)c1 | inactive
Cn1nnc(NC(=S)NC(=O)c2ccccc2)n1 | 3.15 µM (active)
CCCCC(C(=O)NC(C)(C)C)N(Cc1ccccc1)C(=O)c1snc(C(N)=O)c1N (stereo not drawn) | inactive
CN1CCN(S(=O)(=O)c2ccc(NC(=S)NC(=O)C3CC3)cc2)CC1 | inactive
COCCCNC(=S)N1CCN(c2nc(-c3cccc(OC)c3)cs2)CC1 | inactive
O=C(CNC(=O)Cc1ccccc1)N=Nc1c(O)[nH]c2ccc(Br)cc12 | inactive
O=C(NCCN1CCN(C(=O)c2cccc([N+](=O)[O-])c2)CC1)C(=O)NCc1ccc(Cl)cc1 | inactive
CCc1ccc(NC(=O)N2CCc3ccccc3C2)cc1 | inactive
COc1ccc(C(=O)NC(C)CCc2ccccc2)c(OC)c1 (stereo not drawn) | inactive

SMILES | Potency
CN(C)c1ccc(NC(=O)CSc2n[nH]c(-c3ccco3)n2)cc1 | inactive
C=C(C)CNC(=S)N/N=C/c1ccccc1OCC(=O)O | 17.7 µM (active)
CC(C)(C)c1ccc(Cn2nnc3c(=O)[nH]c(C4CCCN(C(=O)c5ccco5)C4)nc32)cc1 (stereo not drawn) | inactive
Cc1ccccc1Nc1nnc(C)c(=O)[nH]1 | inactive
Cc1cc(C)nc(N/N=C/c2ccc([N+](=O)[O-])o2)n1 | 28.2 µM (active)
COc1ccccc1C(C)NC(=O)Cc1ccsc1 (stereo not drawn) | inactive
O=C(CN1CCN(c2ccccc2)CC1)Nc1ccc(F)cc1 | inactive
O=C(Nc1ccccc1Cl)O/N=C(/c1ccccc1)c1ccccn1 | 15.8 µM (active)
COc1ccccc1N1CCN(Cc2ccc(OC)c3ccccc23)CC1 | inactive
Nc1ccccc1Sc1ccc(C(F)(F)F)cc1[N+](=O)[O-] | inactive
Cc1cc(Cl)ccc1NC(=S)NCCCN1CCCC1=O | inactive
Cn1c(=O)[nH]c(=O)c2c1[nH]c(=S)n2Cc1ccccc1 | 8.91 µM (active)
CN(Cc1ccccc1)C(=O)CSc1nc2ccccc2[nH]1 | inactive
CN1CCN(Cc2ccc(OC(F)(F)F)cc2)CC1 | inactive
Cc1noc(C)c1-c1ccc2ncnc(NCc3ccc4[nH]ccc4c3)c2c1 | inactive
O=C(C[n+]1cc(Br)cc2ccccc21)c1ccc(F)cc1 | inactive
CC(C)(c1ccccc1)c1ccc(OCCN2CCCC2)cc1 | 22.4 µM (active)
Cc1nnc(N/N=C/c2cccs2)[nH]c1=O | inactive
Cc1ccc(SCC(CC(C)C)N2CCN(CCc3ccccc3)CCC2=O)cc1 (stereo not drawn) | inactive
C#CCN1C(=O)C(O)(CC(=O)c2cc(OC)ccc2OC)c2ccccc21 (stereo not drawn) | inactive
Oc1ccc2ccccc2c1N=Nc1nccs1 | 12.6 µM (active)
O=C(CCN1C(=O)COc2ccccc21)NCCCN1CCN(c2ccc(F)cc2)CC1 | inactive
O=S(=O)(c1ccc(Br)c2ccccc12)N1CCOCC1 | inactive
